Measurements: ChEMBL document CHEMBL3988442, “University of Dundee, Small-Polar-MMV Screening Library” (2021)
For some assays here: Results with a measured potency or affinity are listed apart.

How the values were obtained:
Parameters in all cases: scale not given: direction of the effect not stated beside the values
[1] = biological target: Protein translocase subunit SecA (Escherichia coli (strain K12)) (UniProt P10408); test: Assay to Identify E. coli SecA ATPase Inhibitors; format: functional; details: 30 µM
Chain of Protein translocase subunit SecA (Escherichia coli (strain K12)) (P10408 whole entry): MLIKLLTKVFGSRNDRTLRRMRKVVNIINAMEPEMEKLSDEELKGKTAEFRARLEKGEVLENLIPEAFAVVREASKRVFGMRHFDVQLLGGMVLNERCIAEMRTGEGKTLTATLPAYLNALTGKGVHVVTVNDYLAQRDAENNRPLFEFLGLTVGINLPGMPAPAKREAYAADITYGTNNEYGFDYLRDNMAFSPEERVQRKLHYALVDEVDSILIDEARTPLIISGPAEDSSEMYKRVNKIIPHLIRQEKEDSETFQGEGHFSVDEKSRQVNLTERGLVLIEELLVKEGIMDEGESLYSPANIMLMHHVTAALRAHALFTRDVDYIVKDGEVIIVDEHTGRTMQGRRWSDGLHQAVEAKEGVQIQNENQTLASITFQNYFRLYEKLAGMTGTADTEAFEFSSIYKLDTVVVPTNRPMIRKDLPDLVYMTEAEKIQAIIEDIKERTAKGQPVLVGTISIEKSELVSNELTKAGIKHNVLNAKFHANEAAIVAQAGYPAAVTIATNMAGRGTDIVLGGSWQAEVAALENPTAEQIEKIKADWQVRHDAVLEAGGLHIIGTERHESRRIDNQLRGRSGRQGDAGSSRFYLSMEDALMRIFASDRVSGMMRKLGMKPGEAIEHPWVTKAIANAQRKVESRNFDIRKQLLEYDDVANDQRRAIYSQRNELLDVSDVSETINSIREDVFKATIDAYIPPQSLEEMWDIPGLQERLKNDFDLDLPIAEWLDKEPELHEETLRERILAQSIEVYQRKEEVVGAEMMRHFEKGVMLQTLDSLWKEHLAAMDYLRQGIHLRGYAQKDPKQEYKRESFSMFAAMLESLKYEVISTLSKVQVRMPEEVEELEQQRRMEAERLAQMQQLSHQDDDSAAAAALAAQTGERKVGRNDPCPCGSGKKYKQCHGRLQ

[2] = biological target: T1, Ubiquitin-activating enzyme e1, putative (Leishmania donovani (strain BPK282A1)) (UniProt E9BSI1); test: Leishmania donovani Ubiquitin Activating Enzyme (LdE1); format: functional; details: 30 µM
T1 sequence (whole entry): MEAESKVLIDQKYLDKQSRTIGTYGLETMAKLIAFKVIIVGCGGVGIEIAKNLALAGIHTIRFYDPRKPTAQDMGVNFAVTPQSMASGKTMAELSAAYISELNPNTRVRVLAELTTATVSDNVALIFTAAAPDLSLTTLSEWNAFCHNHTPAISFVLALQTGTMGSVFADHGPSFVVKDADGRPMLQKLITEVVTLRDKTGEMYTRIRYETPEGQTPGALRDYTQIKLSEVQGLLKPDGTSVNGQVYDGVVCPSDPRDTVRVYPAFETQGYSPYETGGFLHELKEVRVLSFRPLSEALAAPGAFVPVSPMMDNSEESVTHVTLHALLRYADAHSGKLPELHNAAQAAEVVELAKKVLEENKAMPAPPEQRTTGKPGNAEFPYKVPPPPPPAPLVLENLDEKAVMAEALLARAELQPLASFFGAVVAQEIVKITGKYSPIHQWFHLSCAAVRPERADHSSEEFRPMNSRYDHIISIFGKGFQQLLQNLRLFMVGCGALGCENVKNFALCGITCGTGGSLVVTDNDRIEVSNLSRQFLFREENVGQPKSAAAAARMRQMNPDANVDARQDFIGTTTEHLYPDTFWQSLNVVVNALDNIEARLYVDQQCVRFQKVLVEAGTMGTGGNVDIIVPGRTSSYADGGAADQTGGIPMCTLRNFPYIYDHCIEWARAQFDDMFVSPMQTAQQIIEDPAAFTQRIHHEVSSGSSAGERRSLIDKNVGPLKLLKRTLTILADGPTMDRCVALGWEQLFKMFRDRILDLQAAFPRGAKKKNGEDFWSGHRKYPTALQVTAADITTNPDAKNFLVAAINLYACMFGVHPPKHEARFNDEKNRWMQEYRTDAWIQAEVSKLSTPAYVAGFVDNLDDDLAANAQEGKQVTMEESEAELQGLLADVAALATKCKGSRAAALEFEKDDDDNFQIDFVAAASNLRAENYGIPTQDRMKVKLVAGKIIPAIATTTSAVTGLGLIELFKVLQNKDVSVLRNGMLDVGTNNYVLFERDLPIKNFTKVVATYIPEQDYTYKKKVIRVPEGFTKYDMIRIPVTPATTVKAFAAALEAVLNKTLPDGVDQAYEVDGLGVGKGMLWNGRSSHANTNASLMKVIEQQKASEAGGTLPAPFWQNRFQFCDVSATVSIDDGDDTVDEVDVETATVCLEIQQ

[3] = biological target: AMP-activated protein kinase, AMPK (Homo sapiens) (UniProt P54646+O43741+P54619+Q9UGJ0+Q9Y478+Q13131+Q9UGI9); test: AMP-dependent Kinase enzyme assay. An in vitro enzyme assay that detects ADP turnover that is directly proportional to AMPK activity. This uses naive AMPK that is activated during the assay with MK-8722; format: functional; details: 30 µM
[4] = biological target: Sialic acid-binding Ig-like lectin 9 (Homo sapiens) (UniProt Q9Y336); test: Hs-Siglec9 ALPHAscreen SOP 20170721; details: 10 µM
Chain of Sialic acid-binding Ig-like lectin 9 (Homo sapiens) (Q9Y336 whole entry): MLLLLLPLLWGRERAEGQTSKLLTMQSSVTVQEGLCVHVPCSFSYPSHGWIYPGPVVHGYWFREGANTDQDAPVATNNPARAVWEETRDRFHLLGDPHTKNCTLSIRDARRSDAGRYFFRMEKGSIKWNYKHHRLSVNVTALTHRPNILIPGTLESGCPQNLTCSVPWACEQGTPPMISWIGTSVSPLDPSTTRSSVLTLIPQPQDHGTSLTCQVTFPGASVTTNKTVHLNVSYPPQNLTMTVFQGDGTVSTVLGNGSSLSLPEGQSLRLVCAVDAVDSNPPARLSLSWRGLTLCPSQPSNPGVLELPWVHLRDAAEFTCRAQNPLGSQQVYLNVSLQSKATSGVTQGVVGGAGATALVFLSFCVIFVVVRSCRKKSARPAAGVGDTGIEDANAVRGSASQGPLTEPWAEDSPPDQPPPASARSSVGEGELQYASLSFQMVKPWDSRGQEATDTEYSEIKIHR

Trypanosoma cruzi = test: Trypanosoma cruzi phosphomannomutase and mannose-1-phosphate guanylyltransferase assay; format: functional; details: 10 µM
[5] = biological target: T2, Arginase-2, mitochondrial (Homo sapiens) (UniProt P78540); test: in vitro enzyme assay to detect the production of urea directly proportional to the activity of Arginase II; format: functional; details: 33.3 µM; further: in the data most compounds retested in dose-response had high values
T2 sequence (whole entry): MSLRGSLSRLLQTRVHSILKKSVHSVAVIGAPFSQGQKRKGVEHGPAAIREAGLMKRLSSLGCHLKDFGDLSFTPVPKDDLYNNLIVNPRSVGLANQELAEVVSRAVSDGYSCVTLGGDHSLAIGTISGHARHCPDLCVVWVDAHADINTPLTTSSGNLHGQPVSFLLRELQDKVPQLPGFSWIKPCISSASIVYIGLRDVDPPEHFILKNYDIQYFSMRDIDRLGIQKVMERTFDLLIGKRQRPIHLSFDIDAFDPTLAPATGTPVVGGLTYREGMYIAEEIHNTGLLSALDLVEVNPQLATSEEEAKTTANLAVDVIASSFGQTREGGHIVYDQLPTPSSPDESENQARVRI

[6] = biological target: T3, Proteasome subunit beta (Trypanosoma cruzi) (UniProt O96673); test: Trypanosoma cruzi proteasome chymotrypsin-like activity (TcProtChymo) assay.; further: in the data most compounds retested in dose-response had high values; format: functional; details: 9.37 µM
T3 sequence (whole entry): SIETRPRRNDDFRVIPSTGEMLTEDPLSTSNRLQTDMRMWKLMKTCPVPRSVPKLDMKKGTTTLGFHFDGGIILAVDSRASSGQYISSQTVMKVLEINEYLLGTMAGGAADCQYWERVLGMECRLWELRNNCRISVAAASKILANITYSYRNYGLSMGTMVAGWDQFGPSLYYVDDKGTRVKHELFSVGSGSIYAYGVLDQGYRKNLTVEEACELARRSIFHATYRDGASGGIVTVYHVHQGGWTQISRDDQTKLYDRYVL

Homo sapiens = organism: Homo sapiens; test: To identify inhibition of the IFN signalling (Jak-Stat) pathway via expression of an eGFP reporter gene under the control of an IFN-stimulated response element (ISRE) containing MxA promoter.; format: functional; details: 30 µM
[7] = biological target: T4, Tyrosyl-tRNA synthetase, putative (Trypanosoma cruzi (strain CL Brener)) (UniProt Q4DSP6); test: Trypanosoma cruzi tyrosyl tRNA synthetase (TcYRS) _High Tyrosine SOP; format: functional; details: 30 µM; further: in the data most compounds retested in dose-response had high values
T4 sequence (whole entry): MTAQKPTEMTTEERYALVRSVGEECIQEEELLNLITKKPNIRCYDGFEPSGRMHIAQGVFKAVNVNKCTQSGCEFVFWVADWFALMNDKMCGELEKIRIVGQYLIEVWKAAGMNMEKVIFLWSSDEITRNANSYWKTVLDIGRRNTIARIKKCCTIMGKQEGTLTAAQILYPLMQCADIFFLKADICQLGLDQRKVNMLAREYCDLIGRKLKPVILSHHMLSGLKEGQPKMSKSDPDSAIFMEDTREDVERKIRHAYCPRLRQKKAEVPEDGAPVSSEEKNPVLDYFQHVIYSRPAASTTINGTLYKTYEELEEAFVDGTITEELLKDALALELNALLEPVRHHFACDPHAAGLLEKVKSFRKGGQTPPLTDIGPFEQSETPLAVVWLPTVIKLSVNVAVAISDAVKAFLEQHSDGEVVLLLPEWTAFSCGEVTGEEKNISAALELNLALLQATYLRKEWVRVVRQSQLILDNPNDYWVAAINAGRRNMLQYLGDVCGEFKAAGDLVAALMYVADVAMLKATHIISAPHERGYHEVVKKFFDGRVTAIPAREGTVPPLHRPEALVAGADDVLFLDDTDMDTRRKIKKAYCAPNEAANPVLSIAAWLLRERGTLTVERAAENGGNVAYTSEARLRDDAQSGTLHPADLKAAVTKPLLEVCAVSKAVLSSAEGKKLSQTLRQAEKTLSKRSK

[8] = biological target: T4, Tyrosyl-tRNA synthetase, putative (Trypanosoma cruzi (strain CL Brener)); test: Trypanosoma cruzi tyrosyl tRNA synthetase (TcYRS) SOP; format: functional; details: 30 µM
[9] = biological target: Chromo domain-containing protein 1 (Saccharomyces cerevisiae (strain ATCC 204508 / S288c) (Baker's yeast)) (UniProt P32657); test: ScCHD-1 Enzyme Inhibition Assay; format: functional; details: 30 µM; further: in the data most compounds retested in dose-response had high values
Chain of Chromo domain-containing protein 1 (Saccharomyces cerevisiae (strain ATCC 204508 / S288c) (Baker's yeast)) (P32657 whole entry, the tested form may be a part): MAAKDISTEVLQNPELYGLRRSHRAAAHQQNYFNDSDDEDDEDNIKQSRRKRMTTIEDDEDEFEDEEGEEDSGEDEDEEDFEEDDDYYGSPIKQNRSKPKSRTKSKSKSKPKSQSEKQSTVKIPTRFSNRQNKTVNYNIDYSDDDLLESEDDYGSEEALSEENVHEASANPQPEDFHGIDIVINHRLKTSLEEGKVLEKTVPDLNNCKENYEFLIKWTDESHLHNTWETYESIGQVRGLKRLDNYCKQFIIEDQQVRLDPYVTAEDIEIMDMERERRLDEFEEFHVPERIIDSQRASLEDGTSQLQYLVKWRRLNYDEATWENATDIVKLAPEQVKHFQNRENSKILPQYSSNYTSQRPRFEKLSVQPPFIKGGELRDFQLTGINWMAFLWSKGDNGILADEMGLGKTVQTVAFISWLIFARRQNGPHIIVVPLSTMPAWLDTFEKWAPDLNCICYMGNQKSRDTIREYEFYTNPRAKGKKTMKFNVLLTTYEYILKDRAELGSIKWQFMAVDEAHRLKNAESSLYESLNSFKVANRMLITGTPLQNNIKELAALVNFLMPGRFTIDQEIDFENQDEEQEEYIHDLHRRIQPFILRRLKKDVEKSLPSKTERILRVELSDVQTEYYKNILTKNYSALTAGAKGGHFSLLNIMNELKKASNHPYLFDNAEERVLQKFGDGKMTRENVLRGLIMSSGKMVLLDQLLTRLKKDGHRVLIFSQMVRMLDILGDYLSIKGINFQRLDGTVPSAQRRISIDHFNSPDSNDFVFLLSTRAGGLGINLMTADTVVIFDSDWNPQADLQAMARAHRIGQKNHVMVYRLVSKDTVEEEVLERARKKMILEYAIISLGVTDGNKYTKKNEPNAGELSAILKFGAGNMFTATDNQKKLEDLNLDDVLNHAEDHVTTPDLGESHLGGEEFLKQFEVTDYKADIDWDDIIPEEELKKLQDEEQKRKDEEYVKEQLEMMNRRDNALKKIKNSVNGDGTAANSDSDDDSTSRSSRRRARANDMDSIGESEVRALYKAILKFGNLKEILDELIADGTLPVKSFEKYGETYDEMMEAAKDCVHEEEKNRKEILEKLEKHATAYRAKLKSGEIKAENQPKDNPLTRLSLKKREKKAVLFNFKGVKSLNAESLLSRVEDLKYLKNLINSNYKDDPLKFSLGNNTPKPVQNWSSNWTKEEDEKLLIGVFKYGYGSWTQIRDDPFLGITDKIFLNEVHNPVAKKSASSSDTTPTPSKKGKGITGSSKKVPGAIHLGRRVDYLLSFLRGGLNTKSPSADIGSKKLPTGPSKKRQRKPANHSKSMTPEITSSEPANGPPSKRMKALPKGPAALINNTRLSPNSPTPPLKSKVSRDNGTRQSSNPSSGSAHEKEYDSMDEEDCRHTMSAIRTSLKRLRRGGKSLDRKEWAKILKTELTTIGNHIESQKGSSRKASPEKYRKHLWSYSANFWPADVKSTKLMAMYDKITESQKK

SMILES: COc1ccc(NC(=O)Cn2nc(C)c(C)cc2=O)cc1OC
- Percent Effect [1]: -0.134%
- Percent Effect [2]: 0%
- Percent Effect [3]: -0.466%
- Percent Effect [4]: 23.4%
- Percent Effect (Trypanosoma cruzi): 5.79%
- Percent Effect [5]: 20.5%
- Percent Effect [6]: 8.97%
- Percent Effect (Homo sapiens): 2.79%
- Percent Effect [7]: 0.529%
- Percent Effect [8]: 9.76%
- Percent Effect [9]: -7.49%

SMILES: Cc1nc2c(c(C)c1CC(=O)Nc1cccc(C#N)c1)c(=O)[nH]n2C
- Percent Effect [1]: -5.36%
- Percent Effect [2]: 7.79%
- Percent Effect [3]: 0.36%
- Percent Effect [4]: -4.8%
- Percent Effect (Trypanosoma cruzi): -4.8%
- Percent Effect [5]: -1.9%
- Percent Effect [6]: 10.8%
- Percent Effect (Homo sapiens): 16.6%
- Percent Effect [7]: 2.86%
- Percent Effect [8]: 2.35%
- Percent Effect [9]: -19.9%

SMILES: CC(O)CN1CCN(C(=O)CN(C)c2ccc(Cl)cn2)CC1 (stereo not given)
- Percent Effect [1]: -0.0278%
- Percent Effect [2]: -2.7%
- Percent Effect [3]: -4.09%
- Percent Effect [4]: 7.01%
- Percent Effect (Trypanosoma cruzi): -1.93%
- Percent Effect [5]: -2.38%
- Percent Effect [6]: 14.8%
- Percent Effect (Homo sapiens): 14.1%
- Percent Effect [7]: 4.76%
- Percent Effect [8]: 7.32%
- Percent Effect [9]: -3.67%

SMILES: Cc1cc(C)n(CC2CN(CC(=O)Nc3c(C)n[nH]c3C)CCO2)n1 (stereo not given)
- Percent Effect [1]: -3.28%
- Percent Effect [2]: 15.6%
- Percent Effect [3]: 2.77%
- Percent Effect [4]: 0.0825%
- Percent Effect (Trypanosoma cruzi): -8.61%
- Percent Effect [5]: 0%
- Percent Effect [6]: 10.5%
- Percent Effect (Homo sapiens): 24.1%
- Percent Effect [7]: 6.8%
- Percent Effect [8]: 12.2%
- Percent Effect [9]: -3.32%

SMILES: CCNC(c1ccc(OC)cc1)c1cccnc1 (stereo not given)
- Percent Effect [1]: -5.06%
- Percent Effect [2]: -1.27%
- Percent Effect [3]: 5.52%
- Percent Effect [4]: 9.44%
- Percent Effect (Trypanosoma cruzi): -1.74%
- Percent Effect [5]: -0.645%
- Percent Effect [6]: 3.94%
- Percent Effect (Homo sapiens): 6.89%
- Percent Effect [7]: 1.04%
- Percent Effect [8]: 5.06%
- Percent Effect [9]: -10.2%

SMILES: COC1COC2(CCN(Cc3ccccc3Cl)CC2)C1 (stereo not given)
- Percent Effect [1]: -5.82%
- Percent Effect [2]: 1.33%
- Percent Effect [3]: 7.01%
- Percent Effect [4]: 5.98%
- Percent Effect (Trypanosoma cruzi): -0.982%
- Percent Effect [5]: 2.29%
- Percent Effect [6]: 11.5%
- Percent Effect (Homo sapiens): 20.8%
- Percent Effect [7]: -2.12%
- Percent Effect [8]: 5.13%
- Percent Effect [9]: 0.93%

SMILES: CC1CCN(c2ncc3c(n2)CN(c2ccccc2)C3=O)CC1
- Percent Effect [1]: -5.32%
- Percent Effect [2]: 5.2%
- Percent Effect [3]: -0.285%
- Percent Effect [4]: 2.67%
- Percent Effect (Trypanosoma cruzi): -5.8%
- Percent Effect [5]: -30.3%
- Percent Effect [6]: -5.82%
- Percent Effect (Homo sapiens): -2.62%
- Percent Effect [7]: 2.15%
- Percent Effect [8]: 11.1%
- Percent Effect [9]: 5.77%

SMILES: Cc1nc(C)n(CC2CN(Cc3cccc4c3OCCO4)CCO2)n1 (stereo not given)
- Percent Effect [1]: -6.14%
- Percent Effect [2]: 18.4%
- Percent Effect [3]: -1.72%
- Percent Effect [4]: 0.869%
- Percent Effect (Trypanosoma cruzi): 3.46%
- Percent Effect [5]: 1.08%
- Percent Effect [6]: 1.78%
- Percent Effect (Homo sapiens): 2.86%
- Percent Effect [7]: 11.3%
- Percent Effect [8]: 28.4%
- Percent Effect [9]: -8.32%

SMILES: Cc1cc(NC(=O)CN2CCOC(Cn3cccn3)C2)n(C)n1 (stereo not given)
- Percent Effect [1]: -5.44%
- Percent Effect [2]: 0%
- Percent Effect [3]: 5.74%
- Percent Effect [4]: -1.25%
- Percent Effect (Trypanosoma cruzi): 1.27%
- Percent Effect [5]: -1.05%
- Percent Effect [6]: -1.86%
- Percent Effect (Homo sapiens): 15.9%
- Percent Effect [7]: 2.86%
- Percent Effect [8]: 9.41%
- Percent Effect [9]: -16.3%

SMILES: c1cnc(-c2nc(CN3CCC(c4ccn[nH]4)CC3)cs2)nc1
- Percent Effect [1]: -1.4%
- Percent Effect [2]: 13.5%
- Percent Effect [3]: -30.2%
- Percent Effect [4]: 15%
- Percent Effect (Trypanosoma cruzi): 2.32%
- Percent Effect [5]: 1.66%
- Percent Effect [6]: 2.15%
- Percent Effect (Homo sapiens): -0.446%
- Percent Effect [7]: 7.92%
- Percent Effect [8]: 23.2%
- Percent Effect [9]: -3.65%
